# Test results reported in ChEMBL document CHEMBL3988442, “University of Dundee, Small-Polar-MMV Screening Library” (2021).
# About 13,000 (27%) of roughly 48,000 compounds showed an effect of 50% or more. This is one part of the list.
# System: Wolbachia pipientis
# Assay: Anti-Wolbachia Cell-Based Screen
# Assay type: functional
# Set-up: scale not given: in the data most compounds retested in dose-response had high values
# Conditions: 5 µM
row,Structure (SMILES),Percent Effect
1,CCc1nc(C)cn1C(=O)Nc1ccccc1,107.6%
2,Cc1nnc(CSc2ccc(C(F)(F)F)cn2)o1,-11.49%
3,COCCCC1(C(=O)O)CCCN(C(=O)c2ccc(C(C)C)[nH]c2=O)C1 (configuration not stated),4.25%
4,CN(C)Cc1nn(C)c2c1CN(C(=O)c1ccc[nH]1)C2.O=C(O)C(F)(F)F,-9.086%
5,CCc1nnc(CNC2CCCN(Cc3noc(C4CC4)n3)C2)o1 (configuration not stated),121.7%
6,Cc1cnn(CC2CCCN2Cc2nnc(C(C)C)o2)c1 (configuration not stated),94.36%
7,COCCS(=O)(=O)NCC(C)c1cccc(C)c1 (configuration not stated),-6.365%
8,O=S(=O)(CCSc1nccn1C1CC1)c1ccccc1,2.896%
9,CC(C)N(C)Cc1nnc2n1CCCN(c1cnccn1)C2,115.4%
10,Cc1ccc(N2Cc3nc(=O)[nH]n3C2=O)cc1,-1.797%
11,Cc1c(Cl)cc(C(=O)NCCc2ncnn2C)cc1Cl,-11.54%
12,O=C(C1CCOc2ccccc21)N1CCOc2cccc(F)c21 (configuration not stated),6.908%
13,CCc1nnc2n1CCN(C(=O)c1cc3ccc(F)cc3nc1C)C2,4.903%
14,CCn1cc(NC(=O)C2CCN(CC(=O)N3CCOCC3)CC2)cn1,-4.13%
15,CSc1cc2c(cc1NC(=O)NCc1ccncc1)OCCO2,0.1832%
16,Cc1nnc(CN2CCN(CCOc3ccccc3C#N)CC2)n1C,-3.944%
17,Cc1cccc(C)c1OC1CN(Cc2cnc(-c3ccco3)nc2)C1,-6.327%
18,O=C1COc2cccc(OCc3ccccn3)c2N1,-1.975%
19,N#Cc1cccc(OCCN2CCC(C(=O)N3CCOCC3)CC2)c1,-12.33%
20,CC(=O)N1CCCN(CCCSCc2ccccc2)CC1,-18.43%
21,COc1ccc(C(=O)N(C)Cc2cc(C)on2)c(OC)c1,-3.822%
22,O=C(Cc1ccsc1)N1Cc2nc(CN3CCCCC3)oc2C1.O=C(O)C(F)(F)F,93.12%
23,O=C(Cc1ccccn1)N1C[C@H](OCc2cccnc2)[C@H]2COC[C@H]21.O=C(O)C(F)(F)F.O=C(O)C(F)(F)F,111.5%

row,Structure (SMILES),Percent Effect
1,CCc1cc(NCCNc2cccnc2)n2nccc2n1,-9.581%
2,Fc1cc(Oc2ccc(C(F)(F)F)cn2)cc(F)c1CN1CCCC1,-0.6803%
3,O=c1ccc(-c2cccs2)nn1CN1CCN(Cc2ccccc2)CC1,10.59%
4,Cc1cc(C)nc(N2C[C@H]3OC(=O)N(CCc4cccc(Cl)c4)[C@H]3C2)n1,-8.827%
5,Cc1oncc1C(=O)N1CCC2(CCN(Cc3cccc(F)c3)C2=O)C1 (configuration not stated),82.89%
6,CN1CCCCC12CCN(c1nncs1)CC2.O=C(O)C(F)(F)F,-22.78%
7,COc1ccc(C(NC(=O)NCc2nnc3n2CCC3)C2CC2)cc1 (configuration not stated),10.5%
8,CCc1nc(CCNC(=O)Nc2cc(C(N)=O)sc2C)cs1,34.11%
9,CN1C[C@@H](O)[C@]2(CCN(C(=O)c3ccccc3)C2)S1(=O)=O,126.2%
10,Cc1sc2nc(C(F)(F)F)nc(N3CCN(C)CC3)c2c1C,8.571%
11,Cc1ccc(Sc2ccc(CN3CCC4(CCCNC4=O)C3)o2)cc1 (configuration not stated),5.94%
12,C[C@H](N)C(=O)N1CCC(c2[nH]ncc2-c2ccccc2)CC1,108.2%
13,Cc1ccc(C(CNCc2cnn(C(C)C)c2)N2CCOCC2)s1 (configuration not stated),14.4%
14,Cc1ccnc(NC(=O)c2c(C)oc(C)c2C)c1,13.28%
15,CC(NC(=O)NCc1cc[nH]n1)c1ccc2c(c1)CCC(=O)N2 (configuration not stated),-0.03999%
16,CCCOCCn1ncc(N2CCCC2)cc1=O,0.2704%
17,COC(=O)CSCc1noc(-c2ccc(C)cc2)n1,-9.658%
18,CC(C)N(CC(=O)Nc1ccc(Br)cc1Cl)Cc1cccnc1,-0.1768%
19,CN(C)c1nc2c(c(N3CCC4(CC3)CNC(=O)C4)n1)CCCC2,100.7%
20,O=C1CN(C(=O)C2CCOC2)CCN1Cc1ccc(Cl)cc1 (configuration not stated),-11.12%
21,COc1ccc(CNC2(Cc3cc(CC(C)C)on3)COC2)cc1,1.284%
22,CC(=O)N1CCCC(C(=O)N2CCN(Cc3cc(C)on3)CC2)C1 (configuration not stated),8.609%
23,CC(=O)N(Cc1noc(C2CC2)n1)C1CCN(Cc2ccccc2)C1 (configuration not stated),96.7%

row,Structure (SMILES),Percent Effect
1,Cn1cnnc1CNC(=O)Nc1cc(C(F)(F)F)c[nH]c1=O,-11.16%
2,Cc1ccc(NC2CCN(C(=O)COCC3CC3)CC2)nn1,115.7%
3,Cc1nn(C)c(Cl)c1C1CCCN1C(=O)c1ccoc1C (configuration not stated),103.1%
4,CC(C)CCNC(=O)C1CCCN1C(=O)Nc1cccc(F)c1 (configuration not stated),134.2%
5,COc1ccc(-c2nccn2CC(O)CN2CCCC2)c(F)c1 (configuration not stated),5.429%
6,CSc1ccc(CN(C(=O)c2cc[nH]n2)C2CC2)cc1,-13.27%
7,CC(=O)N1CC[C@H]2CC(=O)N(Cc3ccc4c(c3)OCO4)CC[C@H]2C1,1.484%
8,Cc1ccc(-c2nc(CC(=O)NCC3CCCN(C(C)C)C3)cs2)o1 (configuration not stated),19.88%
9,CNC(=O)[C@@H]1CN(C(=O)C2CCC2)C[C@H]1c1ccnc(N2CCCC2)n1.Cl,84.63%
10,CC(C)N(C)C[C@H]1OC[C@@H]2CCN(Cc3cccc(C#N)c3)C[C@@H]21.O=C(O)C(F)(F)F.O=C(O)C(F)(F)F,7.862%
11,CC(CS(C)(=O)=O)N(C(=O)Nc1ccc(F)cc1F)C1CC1 (configuration not stated),2.637%
12,CC(C)Cc1cc(C(=O)N2CCC(Oc3cccnc3)CC2)n(C)n1,-0.7222%
13,CCCC(O)CN1CC(C)(C)CN(C(=O)c2ccccc2)CC1=O (configuration not stated),122.4%
14,Cc1nc(CNC2CCc3ncnn3C2)oc1C (configuration not stated),-6.098%
15,COc1ccccc1N1CCN(C(=O)Cn2nc(C)cc2C)CC1(C)C,-9.26%
16,O=S(=O)(NCCn1ccc(-c2cccs2)n1)C1CC1,1.599%
17,O=C(c1nnn(-c2ccccc2Cl)c1-c1ccccn1)N1CCSCC1,5.989%
18,CCn1ncnc1C(C)NC(=O)C1CCN(Cc2ccco2)CC1 (configuration not stated),-16.37%
19,Cc1noc(C2CCCN(C(=O)c3cc(Cl)ccc3F)C2)n1 (configuration not stated),-1.909%
20,COc1ccc(F)cc1C(C(=O)O)N1CCSCC1 (configuration not stated),-3.942%
21,NC(=O)CN1CCCC(CCCc2ccccn2)(C(N)=O)C1 (configuration not stated),100.4%
